A selection: hits, their analogues and other compounds. The true share with any hit is near 5.5%.
FBPA coupling cs = coupling enzyme interference in Giardia aldolase counter-screen. coupling enzyme system counterscreen, AmpLite Red fluorescence. activity change, negative = inhibition, % at 58.2 µM, hits read low. 290,000 tested, 0.67% active. AID 2472; in the data active = activity change below about -30%
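Final compound at 57.5 uM, incubated 10 min at RT with coupling enzyme reagent (glyceraldehyde-3-phosphate), then 20 min with substrate and AmpLite Red detection. Fluorescence read at 525/598 nm; tests interference with the coupling assay, not aldolase inhibition.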
Giardia killer = Giardia lamblia killing | Giardia lamblia trophozoite viability | activity change, % at 7.66 µM, hits read low | 340,000 tested, 0.15% active | AID 540267; in the data active = activity change below about -80%; inconclusive = between about -30% and that limit;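 also: parasites exposed to compound for two days anaerobically before the ATP read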
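Trophozoites 100 cells/well + cpd; 48 hrs, 37 deg C, anaerobic. ATPLite 1-Step added, 15-30 min RT, luminescence read (ATP-based viability).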
ELG1 repair inh = ELG1-dependent DNA repair inhibition. HEK293T ELG1-luciferase reporter, luminescence, 16 h; DNA damage induced by 5-fluorouridine. Potency, µM (titrated, usually from 46.1 µM), most hits filed as inhibitors. 330,000 tested, 2.3% active; also: nearly all actives have a fitted effect of over 55% in size
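Overnight (16 hr) co-exposure of 2,000 cells/well to 5-fluorouridine and compound at 37 °C preceded detection. Luciferase was quantified via ONE-Glo luminescence; loss of signal denotes inhibition.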
Sfp inh = Sfp phosphopantetheinyl transferase inhibition; Q9F4F7; Biochemical Sfp PPTase activity, qHTS; Potency, µM, most hits filed as inhibitors; 310,000 tested, 3.5% active; AID 1490;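 also: the enzyme is Sfp with the accession as filed and its product quenches rhodamine fluorescence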
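After 15 min at room temperature with compound, 15 nM Sfp received 5 uM rhodamine-CoA plus 12.5 uM BHQ-2-ybbR (50 mM Hepes pH 7.6, 10 mM MgCl2). Rate came from the fluorescence difference over 30 min, ex 525/em 598 nm.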
Numbers stand for hits; - = inactive; ? = inconclusive; . = not tested or not shown. Unless noted, calls follow the shape of the dose curve; as a rule, active = well fitted curve in the direction sought with a large enough effect; inconclusive = small, poorly fitted or top-dose-only effect, or another doubt; inactive = no such curve, though single readings can be large; an effect the other way counts as inactive or inconclusive.

SMILES | FBPA coupling cs | Giardia killer | ELG1 repair inh | Sfp inh
CCN1C[C@@H]2[C@@H]3C(=O)N(C)C(=O)[C@@H]3[C@](C)(C1=O)N2C(=O)c1ccc(Br)cc1 | . | - | . | .
COc1ccc(S(=O)(=O)N2N=C(c3ccc(NS(C)(=O)=O)cc3)CC2c2ccco2)cc1 (stereo not given) | - | - | ? | 56.2µM
O=C(Nc1ccc(Cl)cc1)c1nc[nH]c1C(=O)NCCN(CCNC(=O)c1[nH]cnc1C(=O)Nc1ccc(Cl)cc1)CCNC(=O)c1[nH]cnc1C(=O)Nc1ccc(Cl)cc1 | . | - | - | .
CCOC(=O)c1ccccc1NC(=O)Cn1c(-c2nonc2N)nc2ccccc21 | - | - | ? | 28µM
O=C(COC(=O)c1nc(Cl)ccc1Cl)NC1CCCCC1 | . | - | - | .
Cn1c(N2CCN(c3ccccn3)CC2)nc2c1c(=O)n(Cc1ccccc1Cl)c(=O)n2C | . | - | . | .
Cc1n[nH]c(=S)n(/N=C/c2ccccn2)c1=O | - | - | - | 50µM
O=c1oc2c(-c3ccc([N+](=O)[O-])cc3)cc(O)cc2s1 | - | - | - | 40µM
CCOC(=O)N1CCN(C(=O)CSc2nc(-c3cccc(C)c3)ns2)CC1 | - | - | - | 35µM
CN(C(=O)c1ccc(NC(=O)Cc2cccc(NC(=O)C3CCN(C(=O)c4ccccc4)CC3)c2)cc1)C1CCCC1 | . | - | ? | .
CC(C)CCn1c(-c2nonc2N)nc2ccccc21 | - | - | 23µM | ?
c1ncc(-c2ccoc2)c(NC2CC2)n1 | - | . | . | 79µM
CC1Cc2nc(SCC(=O)N3CCCc4ccccc43)n(C)c(=O)c2S1 (stereo not given) | - | - | 23µM | -
COc1cccc(Nc2c(Nc3cccc(OC)c3)c(=O)c2=O)c1 | - | - | - | -
Cc1ccc(S(=O)(=O)N2CCOCC2)cc1C(=O)OCC(=O)N(Cc1ccccc1)C(C)C | . | - | 21µM | .
COc1ccc(/C=C/C(=O)Oc2ccc(C)c(C)c2)cc1OC | - | - | - | 8.9µM
CCCn1c2ccccc2c2cnn(CC(=O)NCCCN3CCN(c4ccccc4)CC3)c(=O)c21 | - | - | - | -
Cn1cnnc1Sc1ccc(C(=O)OCC(=O)NC2CC2)cc1[N+](=O)[O-] | - | - | - | -
O=C(C1CCCCC1)N1CCN(c2ccnc3cc(Cl)ccc23)CC1 | - | - | 11.6µM | -
CC(=O)Nc1ccc(NC(=O)/C(=C/c2ccco2)NC(=O)c2ccccc2)cc1 | - | - | - | 17.8µM
CCc1noc(C)c1C(=O)Nc1nc(-c2ccc(OC)c(OC)c2)cs1 | . | - | ? | .
Cc1cccc(N2CCc3c2nc2ccc(Br)cc2c3N)c1 | - | - | ? | 13µM
COc1cccc(CNC(=O)c2cc3c(C)nc4ccccc4c3o2)c1 | - | - | ? | -
C=CCn1c(SCC(=O)N2CCOCC2)nc2sc3c(c2c1=O)CCCC3 | - | - | 18µM | -
COc1ccc(NC(=O)c2cc3ccc(O)cc3o/c2=N\O)cc1 | - | ? | ? | -
SMILES | FBPA coupling cs | Giardia killer | ELG1 repair inh | Sfp inh
Cc1[nH]n(-c2ccc([N+](=O)[O-])cc2)c(=O)c1C=NCCc1c(C)[nH]c2ccccc12 | - | - | 26µM | 79µM
Cc1ccc(S(=O)(=O)c2ccccc2)cc1S | - | . | - | 44.7µM
CCOC(=O)c1cc2c(ccn2C)n1CC(=O)N1CCN(c2cccc(C(F)(F)F)c2)CC1 | -33 | - | - | -
CC1CCc2c(sc(NC(=O)CCCn3cnc([N+](=O)[O-])n3)c2C(N)=O)C1 (stereo not given) | - | ? | - | -
Cc1ccc(CNC(=O)/C=C/c2ccc(Br)o2)cc1 | - | - | - | 28µM
COc1ccccc1CNc1ccc(C(=O)O)cc1 | - | - | - | -
CC(=O)c1ccc(N2CCN(CC(=O)N(CC(C)C)c3c(N)n(CC(C)C)c(=O)[nH]c3=O)CC2)cc1 | - | - | - | -
COc1ccc(NC2C[C@H]3CCCC(=O)N4CC[C@@H](C2)[C@@H]34)cc1 (stereo not given in full) | - | . | . | -
CN1CCN(Cc2coc3c(Cl)cc(Cl)cc3c2=O)CC1 | - | - | - | 50µM
CCCCn1c(N)c(N(CCOC)C(=O)c2oc3ccc(OCC)cc3c2C)c(=O)[nH]c1=O | . | - | - | .
C[C@@H](C(=O)Nc1nc(-c2ccccn2)cs1)N1C(=O)C2CCCCC2C1=O (stereo not given in full) | - | - | - | 50µM
O=C(O)C(Cc1ccc2c(c1)oc1ccccc12)NCP(=O)(O)O (stereo not given) | - | . | . | -
CC(=O)Nc1ccc(NC(=O)CN(c2ccc([N+](=O)[O-])cc2)S(=O)(=O)c2ccccc2)cc1 | - | - | - | -
NC(N)=NS(=O)(=O)c1ccc(NC(=S)NC(=O)c2ccncc2)cc1 | - | - | - | 50µM

Screening data from PubChem.
